# Source: PubChem BioAssay (NCATS)
# Results filed as inconclusive are left out. Entries that show only a call come without a potency. Values without a mark were called inactive. Activity calls are given as the source filed them. The call rests on the fitted dose curve; in most records, active means well fitted inhibition curve with a large enough effect; inconclusive means small, poorly fitted or top-dose-only effect; inactive means no such curve, though single readings can be large or run the other way.
# Assay: Primary fluorescence-based thiol-reactive (MSTI) qHTS assay for identification of artifact compounds. (AID 1845221); further: nearly all actives have a fitted effect of over 65% in size;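 on activity change, negative = thiol reactive: thiol-reactive compounds lower the probe fluorescence signal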
# Conditions: MSTI thiol-reactivity probe, 1 h; series mostly up to 53.8 µM
# Summary of the method: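 Curve-fitted percent inhibition (4-parameter Hill) derived from fluorescence, Ex 525/Em 598 nm, scaled with Acetyl-MSTI and MSTI; 1 h incubation at room temperature.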
# Potency means the concentration at half of the fitted maximal effect.
SMILES,"activity change, negative = thiol reactive",Potency
C[C@@H]1O[C@@H](OC2C(O[C@H]3[C@H](O[C@H]4CC[C@@]5(C)C(CC[C@]6(C)C5CC=C5C7CC(C)(C)CC(O)[C@]7(C)CC[C@]56C)C4(C)C)O[C@H](C(=O)O)[C@@H](O)[C@@H]3O)OC(CO)C(O)C2O)[C@H](O)[C@H](O)[C@H]1O (some centres not stated),22.1% [at 11.5 µM],–
C[C@H]1/C=C/C=C/C=C/C=C/C=C/[C@@H](O)[C@H](C(=O)O)[C@H](O)C[C@H](O)CCC[C@H](O)C[C@H](O)C[C@H](O)[C@@H](C)C(=O)O[C@@H]1C,–,inactive
CC(=O)/C=C/[C@H]1[C@](C)(O)[C@@H](O)[C@H](O)C2C(C)(C)CCC[C@@]21C (some centres not stated),–,inactive
CC(=O)O[C@@H]1C[C@@H](C)[C@](O)(CCC2=CC(=O)OC2)[C@@]2(C)CCCC(C)(C)C12 (some centres not stated),–,inactive
CC(=O)OCC1OC(O[C@H]2CC[C@]34C[C@]35CC(O)[C@]3(C)[C@@H]([C@H](C)CC/C=C(\C)C(=O)O)C(O)C[C@@]3(C)C5CC[C@H]4C2(C)C)C(O)C(O)C1OC1OCC(O)C(O)C1O (some centres not stated),154% [at 11.5 µM],–
Cc1c(F)cc(C(=O)NC2CC2)cc1-c1ccc(C(=O)NCC(C)(C)C)cn1,–,inactive
O=C(O)c1ccnc2cc(-c3nc4ccccc4n3CCN3CCCCC3)sc12,–,inactive
Cc1nnc(-c2sc(NC(=O)[C@H](C(C)C)n3c(=O)[nH]c4ccccc4c3=O)nc2C)o1,–,inactive
O=C(OC(C(F)(F)F)C(F)(F)F)N1CCN(Cc2cccc(Oc3ccccc3)c2)CC1,–,inactive
O=C(OC[C@H]1O[C@H](O[C@]2(CO)O[C@H](CO)[C@@H](O)[C@@H]2O)[C@H](O)[C@@H](O)[C@@H]1O)c1ccc(O)cc1,–,inactive
Cc1cc(CO)c(O)c(C(=O)CC2CC(=O)NC(=O)C2)c1,–,inactive
COc1cc(Cc2cnc(N)nc2N)c(C(C)C)cc1OC,–,inactive
CC(C)CC[C@@H](O)[C@](C)(O)[C@H]1CC[C@@]2(O)C3=CC(=O)[C@@H]4C[C@@H](O)[C@@H](O)C[C@]4(C)[C@H]3CC[C@]12C,–,inactive
C=C1CCC(OC(C)=O)C2(C)CC3OC(=O)C(C)=C3CC12 (configuration not stated),–,inactive
Cc1ccc2nc(NC(=O)CSc3nc4c(c(=O)n3-c3ccc(F)cc3)SCC4)sc2c1,–,inactive
CC(=O)c1[nH]cc(CCC(=O)O)c1CC(=O)O,–,inactive
FC(F)(F)c1nnc2c(Sc3ccccc3)nc3ccc(Cl)cc3n12,–,inactive
O=C(/C=C/c1ccc(O)c(O)c1)O[C@H]1[C@@H]2C=CO[C@@H](O[C@@H]3O[C@H](CO)[C@@H](O)[C@H](O)[C@H]3O)[C@@H]2[C@@]2(CO)O[C@@H]12,–,2.07 µM (active)
C=C1CCC2[C@](C)(CCC[C@]2(C)C(=O)O)[C@H]1CC/C(C)=C/C(=O)OC (some centres not stated),–,inactive
Cc1nc2cc(-c3cc(F)cc(C#N)c3)ccc2s1,–,inactive
COC(=O)C[C@H]1C(C)(C)[C@H](OC(=O)C(C)C)C2CC3=C4CC(=O)O[C@@H](c5ccoc5)[C@]4(C)CCC3[C@@]1(C)C2=O (some centres not stated),–,inactive
O=C(/C=C/c1ccccc1)OC[C@H]1O[C@@H](OC(=O)c2cc(O)c(O)c(O)c2)[C@H](O)[C@@H](O)[C@@H]1O,–,0.327 µM (active)
CC12CC(c3ccoc3)OC(=O)C1CCC1(C)C2CCC(O)C1(C)O (configuration not stated),–,16.5 µM (active)
C[C@@H]1O[C@@H](O[C@H]2[C@H](O[C@H]3[C@H](O[C@H]4CC[C@@]5(C)C(CC[C@]6(C)C5CC=C5[C@@H]7CC(C)(C)C[C@@H](O)[C@]7(C)CC[C@]56C)[C@@]4(C)CO)O[C@H](C(=O)O)[C@@H](O)[C@@H]3O)O[C@H](CO)[C@H](O)[C@@H]2O)[C@H](O)[C@H](O)[C@H]1O (some centres not stated),67.3% [at 11.5 µM],–
COc1ccccc1Oc1c(NS(=O)(=O)c2ccc(C)cn2)nc(-c2ccncc2)nc1OC,–,inactive
C/C(=C\CO)CC/C=C(\C)C(=O)O[C@@H]1O[C@H](CO)[C@@H](O)[C@H](O)[C@H]1O,–,inactive
COc1cc2c(c(OC)c1O)C(c1ccc(O)cc1)C1C(=O)OC3C(COC(=O)C1=C2)OC(CO)(OC1OC(COC(=O)/C=C/c2ccc(OC4OC(C)C(O)C(O)C4O)cc2)C(O)C(O)C1O)C3O (configuration not stated),–,4.5 µM (active)
